# Results taken from PubChem BioAssay (EPA / NIEHS).
# Values joined by “and” are separate entries in the source; they are usually repeats but may differ in a detail not shown here. Identical values can stand only once. Some compounds were tested as several samples or in several runs, with calls that do not always agree. Active and inactive are the calls of the source. Rule for the calls: active = hit-call score of the fitted dose curve at least 0.9, where 1 is the maximum; inactive = score below 0.9.
# Assay: ATG_SREBP_CIS: Attagene CIS-FACTORIAL HepG2 Assay for human Sterol Regulatory Element Binding (SREBP) (AID 2282962)
# Details: HepG2 Attagene cis-factorial SREBP reporter, mRNA; actives raise or lower the signal
# Procedure: ATG_CIS is a cell-based, multiplexed-readout assay that uses HepG2, a human liver cell line, with measurements taken at 24 hours after chemical dosing in a 24-well plate.ATG_SREBP_CIS is one of 52 assay component(s) measured or calculated from the ATG_CIS assay. It is designed to make measurements of mRNA induction, a form of inducible reporter, as detected with fluorescence intensity signals by Reverse transcription polymerase chain reaction (RT-PCR) and Capillary electrophoresis technology.Data from the assay component ATG_SREBP_CIS was analyzed into 1 assay endpoint. This assay endpoint, ATG_SREBP_CIS, was analyzed with bidirectional fitting relative to DMSO as the negative control and baseline of activity. Using a type of inducible reporter, measures of mRNA for gain or loss-of-signal activity can be used to understand the reporter gene at the transcription factor-level as they relate to the gene SREBF1. Furthermore, this assay endpoint can be referred to as a primary readout, because this assay has produced multiple assay endpoints where this one serves a reporter gene function. To generalize the intended target to other relatable targets, this assay endpoint is annotated to the dna binding intended target family, where the subfamily is basic helix-loop-helix leucine zipper.
# Human liver HepG2 cells are transiently transfected with multiple reporter transcription units (MRTUs) in 6-well plates using FuGene 6 reagent (Roche; 3 ml FuGene/1 mg DNA). The MRTU constructs are regulated by a cis-regulating element (promoter). […] A major difference between the CIS and TRANS system is that in CIS activities of endogenous TFs are measured, whereas the TRANS assay evaluates changes in activities of exogenous, chimeric NR-Gal4 proteins. […] At the end of 24 hour incubation, total RNA was isolated using TriZol reagent (Invitrogen). The isolated RNA is then reverse-transcribed using oligo(dT) primer and Mo-MLV reverse transcriptase (Invitrogen) with DNAse I (Ambion) treatment for 30 min. The one-tenth of the produced cDNA was amplified by PCR using Taq DNA polymerase (Invitrogen) and two reporter sequence-specific primers. The PCR products were fluorescently labeled by primer extension with 6-arboxyfluorescein (6-FAM) 5'-labeled reporter sequence-specific primer (2 min at 95 C, 20 s at 68 C and 10 min at 72 C) and these products were digested with 5U of HpaI (New England Biolabs) for 2h at 37 C. The fragments were purified using Qiaquick PCR columns (Qiagen), analyzed on an ABI 3130xL genetic analyzer (Applied Biosystems) with peak positions identified by using a set of X-rhodamine (ROX)-labeled MapMarker1000 molecular weight standards (BioVentures). The raw capillary electrophoresis data was processed using Attagraph software (Attagene).
SMILES,outcome,AC50
CCC(C)(C)C(=O)OC1=C(c2ccc(Cl)cc2Cl)C(=O)OC12CCCCC2,inactive,–
CCCN(CCC)c1c([N+](=O)[O-])cc(C(F)(F)F)cc1[N+](=O)[O-],inactive,–
CC1(c2ccc(Oc3ccccc3)cc2)OC(=O)N(Nc2ccccc2)C1=O (stereo not given),inactive,–
COc1nn(CSP(=S)(OC)OC)c(=O)s1,inactive,–
CCOC1Oc2ccc(OS(C)(=O)=O)cc2C1(C)C (stereo not given),inactive,–
C#CCN1C(=O)COc2cc(F)c(N3C(=O)C4=C(CCCC4)C3=O)cc21,inactive,–
COC(=O)c1ccccc1S(=O)(=O)NC(=O)Nc1nc(C)nc(OC)n1,inactive,–
O=[N+]([O-])c1c(Cl)c(Cl)c(Cl)c(Cl)c1Cl,inactive,–
N#CN,inactive,–
CCCN(CCOc1c(Cl)cc(Cl)cc1Cl)C(=O)n1ccnc1,inactive,11.1 µM (active)
[2H]C1([2H])[n+]2ccccc2-c2cccc[n+]2C1([2H])[2H],–,13.3 µM (active)
Oc1cc(Cl)ccc1Oc1ccc(Cl)cc1Cl,inactive,–
CC(C)(C)C(O)C(Oc1ccc(Cl)cc1)n1cncn1 (stereo not given),inactive,48.7 µM (active) and 23.2 µM (active) and 24 µM (active)
COC(=O)c1ccccc1CS(=O)(=O)NC(=O)Nc1nc(OC)cc(OC)n1,inactive,–
O=S(=O)(O)C(F)(F)C(F)(F)C(F)(F)C(F)(F)C(F)(F)C(F)(F)C(F)(F)C(F)(F)F,inactive,68.7 µM (active)
CC(C)OC(=O)Nc1cccc(Cl)c1,inactive,–
CN1CSC(=S)N(C)C1,inactive,–
CNC(=O)Oc1ccccc1OC(C)C,inactive,–

SMILES,outcome,AC50
O=C(O)CCCOc1ccc(Cl)cc1Cl,inactive,–
CNC(=O)Oc1cccc(N=CN(C)C)c1,–,84.6 µM (active)
CNC(=O)/C=C(\C)OP(=O)(OC)OC,inactive,–
O=C(O)C(F)(F)C(F)(F)C(F)(F)C(F)(F)C(F)(F)C(F)(F)C(F)(F)F,inactive,–
COP(=S)(OC)Oc1ccc(SC)c(C)c1,–,24.7 µM (active)
ClC1C(Cl)C(Cl)C(Cl)C(Cl)C1Cl (stereo not given),inactive,67.6 µM (active)
O=C(Nc1ccccc1)Nc1cnns1,–,50 µM (active)
CNC(=O)CSP(=S)(OC)OC,inactive,–
Clc1ccccc1-c1nnc(-c2ccccc2Cl)nn1,inactive,–
CCOCN(C(=O)CCl)c1c(C)cccc1CC,inactive,–
CC(C)(C)C(O)/C(=C\c1ccc(Cl)cc1Cl)n1cncn1 (stereo not given),inactive,–
CCS(=O)(=O)c1cccnc1S(=O)(=O)NC(=O)Nc1nc(OC)cc(OC)n1,inactive,–
Cc1cc(C)nc(NC(=O)NS(=O)(=O)c2ccccc2C(=O)OC2COC2)n1,–,81.9 µM (active)
COC(=O)c1ccccc1S(=O)(=O)NC(=O)N(C)c1nc(C)nc(OC)n1,inactive,–
O=[N+]([O-])/N=C1\NCCN1Cc1ccc(Cl)nc1,inactive,–
CC(C)N(C(=O)COc1nnc(C(F)(F)F)s1)c1ccc(F)cc1,inactive,–
COP(=O)(OC)OC=C(Cl)Cl,inactive,–
CCc1ccc(C(=O)NN(C(=O)c2cc(C)cc(C)c2)C(C)(C)C)cc1,inactive,–
